PubChem BioAssay (NCATS)
Inconclusive results are not listed. The source made the active and inactive calls. Calls come from the whole dose curve; as a rule, active = well fitted curve in the direction sought with a large enough effect; inconclusive = small, poorly fitted or top-dose-only effect, or another doubt; inactive = no such curve, though single readings can be large; an effect the other way counts as inactive or inconclusive.

Tests used:
[1] = HEK293 12hr Apoptosis Induction qHTS against the NCATS CANVASS Library (AID 1347361)
How it was run: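 Apoptosis in HEK293 was scored as caspase-3/7 luminescence following 12 h treatment with a compound concentration series in qHTS format.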

[2] = test system: NAD(P)H diaphorase (Clostridium kluyveri); experiment: Diaphorse counterscreen qHTS: Assay Interference Panel against the NCATS CANVASS Library (AID 1347362)
How it was run: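 Clostridium kluyveri diaphorase in PBS + 0.01% Tween-20 preincubated 15 min with compounds. Resazurin and NADH then added for 5 min at room temperature in the dark; resorufin fluorescence read (ex 525, em 598).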

[3] = biological target: Luciferin 4-monooxygenase (Photinus pyralis) (UniProt P08659); experiment: Firefly luciferase counterscreen qHTS: Assay Interference Panel against the NCATS CANVASS Library (AID 1347363); note: series mostly up to about 57 µM
How it was run: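 Purified P. pyralis luciferase (0.04 ug/mL, 4x reagent) added to Tris-acetate buffer with 0.013 mM D-luciferin, 0.013 mM ATP and 13.3 mM Mg-acetate; compounds preincubated 15 min, then luminescence read after 5 min, RT.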

[4] = KB-8-5-11 Cancer Cell Toxicity qHTS against the NCATS CANVASS Library (AID 1347364); details: outcome: dose series up to 46.1 µM; note: nearly all actives have a fitted effect of over 75% in size
How it was run: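 Natural products were titrated in 11 points onto KB-8-5-11 cells, 500 per well, and cytotoxicity was scored from CellTiter-Glo luminescence after 72 hr culture.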

[5] = SDT Cancer Cell Toxicity qHTS against the NCATS CANVASS Library (AID 1347365); details: outcome: dose series up to 46.1 µM; note: nearly all actives have a fitted effect of over 60% in size
How it was run: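 Dispense 500 SDT cells per well; pin-transfer compounds; incubate 72 hr at 37C, 5% CO2, 95% RH; add CellTiterGlo and read luminescence.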

[6] = KB-3-1 Cancer Cell Toxicity qHTS against the NCATS CANVASS Library (AID 1347366); note: series mostly up to about 46 µM; nearly all actives have a fitted effect of over 75% in size
How it was run: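 Seed KB-3-1 cells at 500/well in DMEM with 10% FBS, add compounds, incubate 72 hr at 37C and 5% CO2, then add CellTiter-Glo and read luminescence after 10 minutes.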

[7] = qHTS for ATAD5 Agonist screened against the NCATS CANVASS Library (AID 1347367);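 note: luciferase reporter driven by ATAD5 which rises upon DNA damage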
How it was run: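 Step one plated reporter cells and let them acclimate 5hr. Step two pinned compounds with MMS as positive and 0.46% DMSO as negative control. After 16hr incubation, fluorescence viability then luminescence were read.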

[8] = G06 Cancer Cell Toxicity qHTS against the NCATS CANVASS Library (AID 1347368); note: series mostly up to about 46 µM; nearly all actives have a fitted effect of over 60% in size
How it was run: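 Cytotoxicity toward canine glioma G06 cells is scored from cellular ATP via luminescence after 72 hr compound exposure at 500 cells/well.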

[9] = MCF7 Cancer Cell Toxicity qHTS against the NCATS CANVASS Library (AID 1347369); details: outcome: dose series up to 46 µM
How it was run: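 Cytotoxicity is measured by ATP content: MCF7 cells at 500 per well receive an 11-point compound series and, after 72 hr at 37C, are lysed with CellTiterGlo for luminescence.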

[10] = qHTS for ATAD5 Antagonist screened against the NCATS CANVASS Library (AID 1347370);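 note: HEK293T cells carrying an ATAD5 luciferase reporter co-treated with 10 µM 5-fluorouridine; series mostly up to about 46 µM; nearly all actives have a fitted effect of over 65% in size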
How it was run: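 HEK293T cells with a stably integrated ATAD5-controlled luciferase reporter were exposed to compounds (11-pt) alongside 10 uM 5-fluorouridine as ATAD5 stabilizer for 16hr at 37C. Viability was read by CellTiter-Fluor fluorescence, then ATAD5 by luminescence.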

[11] = J3T Cancer Cell Toxicity qHTS against the NCATS CANVASS Library (AID 1347371); details: outcome: dose series up to 46.1 µM
How it was run: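 Viability of the J3T glioma line from dog is scored by ATP luminescence after a 72 hr incubation with natural products.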

[12] = biological target: Nuclear receptor subfamily 1 group I member 3 (Homo sapiens) (UniProt Q14994); experiment: qHTS for Constitutive Androstane Receptor (CAR) Antagonist screened against the NCATS CANVASS Library (AID 1347372);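 note: cells stimulated with 50 nM CITCO agonist so inhibition reflects antagonism; series mostly up to about 46 µM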
How it was run: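 HepG2 cells stably carrying hCAR and CYP2B6-2.2kb luciferase reporter, 2500 cells/well, compound with 50 nM CITCO agonist for 24hr at 37C. ONE-Glo luminescence measured CAR activity; CellTiter-Fluor read viability.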

[13] = 10-beta competent E. coli microbial cell viability qHTS against the NCATS CANVASS Library (AID 1347376); note: series mostly up to about 46 µM
How it was run: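 Cytotoxicity toward competent E. coli is scored from cellular ATP content via BacTiter-Glo luminescence following overnight compound exposure at 37C, 5% CO2.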

[14] = DH5-alpha competent E. coli microbial cell viability qHTS against the NCATS CANVASS Library (AID 1347377)
How it was run: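 Cell viability of competent DH5-alpha E. coli is scored from ATP content by luminescence. Cells sit overnight at 37C with compound across an 11-point concentration series.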

[15] = qHTS for H2AX Agonists against the NCATS CANVASS Library (AID 1347378);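 note: phospho-H2AX S139 level in CHO-K1 lysates by TR-FRET emission ratio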
How it was run: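 Following overnight seeding, CHO-K1 cells are incubated with a concentration series of compound for 3 hr at 37C (final DMSO 0.76%). Cells are then lysed, detection antibodies added, and emission ratio 665/620 nm recorded after 24 hr at room temperature.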

[16] = qHTS for Inflammasome Signaling Inhibitors: IL-1-beta AlphaLISA screen against the NCATS CANVASS Library (AID 1347379); details: outcome: dose series up to 57.5 µM;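 note: human THP-1 cells primed with LPS then triggered with ATP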
How it was run: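 Human THP-1 cells were pretreated 1 hr at 37 °C with compounds (up to 57.5 uM final), then stimulated with LPS (250 ng/mL final) and ATP (1.25 mM final). Secreted IL-1B was read by AlphaLISA after 16 hr.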

[17] = qHTS for Antimalaria activity screened against the NCATS CANVASS Library (AID 1347380);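 note: Plasmodium falciparum strain Dd2 asexual parasites grown in red blood cells; series mostly up to about 29 µM; nearly all actives have a fitted effect of over 40% in size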
How it was run: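 Growth inhibition of asexual erythrocytic P. falciparum Dd2 was quantified by SYBR Green DNA staining. Cultures grew 72 h with compound (11-point series) in hypoxic gas at 37C; lysis and staining lasted 18 h.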

[18] = biological target: Nuclear receptor subfamily 1 group I member 3 (Homo sapiens) (UniProt Q14994); experiment: qHTS for Constitutive Androstane Receptor (CAR) Agonist screened against the NCATS CANVASS Library (AID 1347373);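 note: every well also contained 1.5 µM PK11195 alongside the test compound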
How it was run: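 CAR agonism is scored as CYP2B6-promoter luciferase induction in a double-stable transfected HepG2 line, where 1.5uM PK11195 is included in each well. Compounds were tested over a 24hr exposure.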

[19] = qHTS for Hypoxia signaling pathway (HIF-1) antagonists against the NCATS CANVASS Library (AID 1347374);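 note: HRE-bla ME-180 cells stimulated with cobalt chloride to stabilize HIF-1alpha; series mostly up to about 38 µM; nearly all actives have a fitted effect of over 60% in size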
How it was run: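 HRE-bla ME-180 cells (2,000/well, 0.5% dialyzed FBS) were pre-incubated 5 h, then given an 11-point compound series plus CoCl2 (60 uM solution as added) for 17 h at 37C. CCF4 β-lactamase read (ex 405, em 460/530 nm) after 2 h at RT.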

[20] = qHTS for Hypoxia signaling pathway (HIF-1) agonists against the NCATS CANVASS Library (AID 1347375)
How it was run: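 Inducers of HIF-1 signaling were detected in ME-180 cells bearing an HRE-driven beta-lactamase reporter after 17 h compound exposure. Activity came from CCF4-AM FRET emission ratio (460/530 nm) in qHTS format.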

Measured: outcome

Sequence of Nuclear receptor subfamily 1 group I member 3 (Homo sapiens) (Q14994 whole entry, looked up): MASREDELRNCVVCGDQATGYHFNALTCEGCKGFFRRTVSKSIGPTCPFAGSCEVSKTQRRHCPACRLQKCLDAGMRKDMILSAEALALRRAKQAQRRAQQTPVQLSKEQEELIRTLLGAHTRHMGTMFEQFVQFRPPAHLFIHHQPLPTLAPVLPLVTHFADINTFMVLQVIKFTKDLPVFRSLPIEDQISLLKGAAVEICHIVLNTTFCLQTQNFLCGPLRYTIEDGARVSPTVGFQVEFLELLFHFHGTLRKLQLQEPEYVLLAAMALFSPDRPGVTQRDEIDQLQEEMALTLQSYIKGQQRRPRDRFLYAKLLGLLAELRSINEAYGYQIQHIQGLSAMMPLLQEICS
Sequence of Luciferin 4-monooxygenase (Photinus pyralis) (P08659 whole entry, looked up): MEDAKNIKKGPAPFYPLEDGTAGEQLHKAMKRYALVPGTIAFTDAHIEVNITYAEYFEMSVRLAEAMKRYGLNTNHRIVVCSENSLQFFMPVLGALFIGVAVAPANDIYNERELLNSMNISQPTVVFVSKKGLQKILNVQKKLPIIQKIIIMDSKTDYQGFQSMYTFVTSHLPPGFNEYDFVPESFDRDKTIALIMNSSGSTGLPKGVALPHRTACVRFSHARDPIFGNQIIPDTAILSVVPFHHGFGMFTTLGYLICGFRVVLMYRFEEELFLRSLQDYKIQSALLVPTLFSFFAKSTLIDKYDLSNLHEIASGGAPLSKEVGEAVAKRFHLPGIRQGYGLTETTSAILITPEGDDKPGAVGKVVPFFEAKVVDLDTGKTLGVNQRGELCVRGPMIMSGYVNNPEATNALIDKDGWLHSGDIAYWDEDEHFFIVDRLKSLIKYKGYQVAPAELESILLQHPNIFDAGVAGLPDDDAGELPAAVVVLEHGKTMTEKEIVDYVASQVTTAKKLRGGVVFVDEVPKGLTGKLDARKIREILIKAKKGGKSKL

CC1=C2C(=O)O[C@@H](c3ccoc3)[C@]2(C)CCC1
not listed: [18] | [19] | [20]
inactive: all other assays above

C/C=C/C=C/C(CC(=O)O)Nc1ccc(C=O)cc1 (stereo unspecified)
not listed: [17]
inactive: all other assays above
